Source: the supplement of paper PMC7366291
Counter-ions that a name gives are not always drawn.

Tested on: Danio rerio Tg(wt1b:EGFP) embryo, pronephros
Test: fraction of imaged embryos annotated as normal kidney; higher = less nephrotoxic; extreme values may be limits of the assay
Settings: 25 µM; exposure: 24-48 hpf
Procedure, shortened: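 Dechorionated Tg(wt1b:EGFP) zebrafish embryos were exposed in 12-well plates to 25 μM compound in 0.5% DMSO, 5 mM HEPES-buffered E3 with 0.003% PTU, from 24 to 48 hpf at 28.5°C. Tricaine-anaesthetised larvae were oriented dorsally in agarose-filled 96-well plates, and pronephroi were imaged by widefield fluorescence (470 nm, 10 z-slices). Each embryo was manually annotated from maximum projections. The read-out is the fraction of embryos per treatment assigned to the normal-kidney category.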

Question: For `CC(C)Nc1cccnc1N1CCN(C(=O)c2cc3cc(NS(C)(=O)=O)ccc3[nH]2)CC1` [Delavirdine], which “fraction of imaged embryos annotated as normal kidney” value (shortened to “fraction of imaged embryos annotated”) is on record?
Answer: 0.667

Question: For `O=C(C1CCCCC1)N1CC(=O)N2CCc3ccccc3C2C1` (stereo not given) [Praziquantel], which “fraction of imaged embryos annotated” value is on record?
Answer: 0.545

Question: For `Nc1cc(N2CCCCC2)nc(N)[n+]1[O-]` [Minoxidil], which “fraction of imaged embryos annotated” value is on record?
Answer: 0.917

Question: With `CC(NCCC(c1ccccc1)c1ccccc1)c1ccccc1` (stereo not given) [Fendiline hydrochloride] as the compound, how does the “fraction of imaged embryos annotated” value read?
Answer: 0.727

Question: With `C=CCN1CCCC1CNC(=O)c1cc2nn[nH]c2cc1OC` (stereo not given) [Alizapride hydrochloride] as the compound, how does the “fraction of imaged embryos annotated” value read?
Answer: 0.917

Question: With `CCOc1ccccc1OCC1CNCCO1` (stereo not given) [Viloxazine hydrochloride] as the compound, how does the “fraction of imaged embryos annotated” value read?
Answer: 0.833

Question: `N=C(N)N1CCc2ccccc2C1` [Debrisoquin sulfate] was tested. Which “fraction of imaged embryos annotated” value did it give?
Answer: 0.667

Question: With `CC(=O)[C@H]1CC[C@H]2[C@@H]3CCC4=CC(=O)CC[C@]4(C)[C@H]3CC[C@]12C` [Progesterone] as the compound, how does the “fraction of imaged embryos annotated” value read?
Answer: 0.364

Question: `Oc1c(I)cc(Cl)c2cccnc12` [Clioquinol] was tested. Which “fraction of imaged embryos annotated” value did it give?
Answer: 0

Question: With `CN(C)CCN(Cc1ccccc1)c1ccccn1` [Tripelennamine hydrochloride] as the compound, how does the “fraction of imaged embryos annotated” value read?
Answer: 1

Question: How did the “fraction of imaged embryos annotated” value turn out when `CC(=O)N(CC(O)CO)c1c(I)c(C(=O)NCC(O)CO)c(I)c(C(=O)NCC(O)CO)c1I` (stereo not given) [Iohexol] was run?
Answer: 0.75

Question: For `Clc1ccc(C(Cn2ccnc2)OCc2c(Cl)cccc2Cl)c(Cl)c1` (stereo not given) [Isoconazole], which “fraction of imaged embryos annotated” value is on record?
Answer: 0.167

Question: `C=C1C[C@H]2[C@@H]3C=C(C)C4=CC(=O)CC[C@]4(C)[C@H]3CC[C@]2(C)[C@@]1(OC(C)=O)C(C)=O` [Melengestrol acetate] was tested. Which “fraction of imaged embryos annotated” value did it give?
Answer: 0.917

Question: `CC[C@H](c1ccc(O)cc1)[C@@H](CC)c1ccc(O)cc1` [Hexestrol] was tested. Which “fraction of imaged embryos annotated” value did it give?
Answer: 0.25

Question: How did the “fraction of imaged embryos annotated” value turn out when `Cc1cccn2c(=O)c(-c3nnn[nH]3)cnc12` [Pemirolast potassium] was run?
Answer: 1

Question: Which “fraction of imaged embryos annotated” value does the source give for `CC(C)Cn1cnc2c(N)nc3ccccc3c21` [Imiquimod] here?
Answer: 1

Question: `CC[N+](C)(CC)CCC[n+]1c(-c2ccccc2)c2cc(N)ccc2c2ccc(N)cc21` [Propidium iodide] was tested. Which “fraction of imaged embryos annotated” value did it give?
Answer: 0.727

Question: `CC(C)(O/N=C(\C(=O)N[C@@H]1C(=O)N2C(C(=O)[O-])=C(C[n+]3ccccc3)CS[C@H]12)c1csc(N)n1)C(=O)O` [Ceftazidime pentahydrate] was tested. Which “fraction of imaged embryos annotated” value did it give?
Answer: 1

Question: How did the “fraction of imaged embryos annotated” value turn out when `CNCCc1ccccn1` [Betahistine mesylate] was run?
Answer: 0.833

Question: How did the “fraction of imaged embryos annotated” value turn out when `Cc1ccsc1/C=C/C1=NCCCN1C` [Morantel tartrate] was run?
Answer: 0.5

Question: Which “fraction of imaged embryos annotated” value does the source give for `COc1cc(C(=O)OCCCN2CCCN(CCCOC(=O)c3cc(OC)c(OC)c(OC)c3)CC2)cc(OC)c1OC` [Dilazep dihydrochloride] here?
Answer: 0.75

Question: How did the “fraction of imaged embryos annotated” value turn out when `CCC(C)(C)c1ccc(CC(C)CN2C[C@@H](C)O[C@@H](C)C2)cc1` (stereo not given in full) [Amorolfine hydrochloride] was run?
Answer: 0.917

Question: Which “fraction of imaged embryos annotated” value does the source give for `CO[C@@]1(NC(=O)CSCC#N)C(=O)N2C(C(=O)O)=C(CSc3nnnn3C)CS[C@@H]21` [Cefmetazole sodium salt] here?
Answer: 0.917

Question: `COc1ccc2c3c1O[C@H]1C[C@@H](O)C=C[C@@]31CCN(C)C2` [Galanthamine hydrobromide] was tested. Which “fraction of imaged embryos annotated” value did it give?
Answer: 0.917

Question: `CCN1CCC[C@H]1CNC(=O)c1c(O)c(Cl)cc(Cl)c1OC` [Raclopride] was tested. Which “fraction of imaged embryos annotated” value did it give?
Answer: 0.917

Question: How did the “fraction of imaged embryos annotated” value turn out when `CC(=O)OCC1=C(C(=O)O)N2C(=O)[C@@H](NC(=O)Cc3cccs3)[C@H]2SC1` [Cephalothin sodium salt] was run?
Answer: 1

Question: Which “fraction of imaged embryos annotated” value does the source give for `COCCOC(=O)C1=C(C)NC(C)=C(C(=O)OC(C)C)C1c1cccc([N+](=O)[O-])c1` (stereo not given) [Nimodipine] here?
Answer: 0.5

Question: For `Cc1ccc(C(=O)c2ccc(CC(=O)O)n2C)cc1` [Tolmetin sodium salt dihydrate], which “fraction of imaged embryos annotated” value is on record?
Answer: 0.333

Question: For `Cc1noc(NS(=O)(=O)c2ccc(N)cc2)c1C` [Sulfisoxazole], which “fraction of imaged embryos annotated” value is on record?
Answer: 0.75

Question: `OCC(O)CN1CCN(c2ccccc2)CC1` (racemic) [Dropropizine (R,S)] was tested. Which “fraction of imaged embryos annotated” value did it give?
Answer: 0.75

Question: For `CO/N=C(\C(=O)N[C@@H]1C(=O)N2C(C(=O)O)=C(COC(N)=O)CS[C@H]12)c1ccco1` [Cefuroxime sodium salt], which “fraction of imaged embryos annotated” value is on record?
Answer: 1

Question: Which “fraction of imaged embryos annotated” value does the source give for `c1ccc(CNc2ncnc3nc[nH]c23)cc1` [Aminopurine, 6-benzyl] here?
Answer: 0.667

Question: Which “fraction of imaged embryos annotated” value does the source give for `CC(C)(Oc1ccc(CCNC(=O)c2ccc(Cl)cc2)cc1)C(=O)O` [Bezafibrate] here?
Answer: 0.917

Question: With `CC1=C(/C=C/C(C)=C/C=C/C(C)=C/C(=O)O)C(C)(C)CCC1` [Retinoic acid] as the compound, how does the “fraction of imaged embryos annotated” value read?
Answer: 0

Question: `C[C@H]1O[C@H](O[C@H]2[C@H](O)[C@@H](O)[C@@H](O[C@H]3[C@H](O)[C@@H](O)C(O)O[C@@H]3CO)O[C@@H]2CO)[C@H](O)[C@@H](O)[C@@H]1N[C@H]1C=C(CO)[C@@H](O)[C@H](O)[C@H]1O` (stereo not given in full) [Acarbose] was tested. Which “fraction of imaged embryos annotated” value did it give?
Answer: 0.833
